Test results as given in PubChem BioAssay (Tox21).
Records with an inconclusive call do not appear. Active and inactive are the calls of the source. Unless noted, calls come from the whole dose curve; as a rule, active = well fitted curve in the direction sought with a large enough effect in the repeat runs; inconclusive = weak or mixed curves; inactive = no such curve, though single readings can be large; an effect the other way counts as inactive or inconclusive.

Tests used:
[1] = qHTS RealTime-Glo MT Cell Viability Assay in HEK293 cells - 0 hour (AID 1224880); note: top concentration of the series differs between compounds; nearly all actives have a fitted effect of over 45% in size
Procedure, shortened: (§1)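 Luminescence readout at each listed time point; HEK293, 600 cells/well, RealTime-Glo MT reagent added with cells; compounds pinned (23 nL in DMSO) after 5 h at 37 C; continuous culture at 37 C.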

[2] = A CellTox Green Cytotoxicity Assay to monitor cytotoxicity in HEK293 cells - 32 hour (AID 1224881); note: nearly all actives have a fitted effect of over 40% in size; note: potency is the fitted concentration of half-maximal effect
Procedure, shortened: (§2)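 Read-out: fluorescence of a cell-impermeant cyanine dye staining DNA of dead cells, proportional to cytotoxicity. HEK293, 600 cells/well with reagent, compound (23 nL DMSO) added after 5 h; reads at 0, 8, 16, 24, 32, 40 h.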

[3] = A CellTox Green Cytotoxicity Assay to monitor cytotoxicity in HepG2 cells - 0 hour (AID 1224882); note: nearly all actives have a fitted effect of over 35% in size
Procedure, shortened: (§3)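 HepG2, 600 cells/well premixed w/ CellTox Green; 5 h settle, 37 C/5% CO2; pintool cpd add (DMSO); 37 C, 40 h; fluorescence read at 0, 8, 16, 24, 32, 40 h.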

[4] = A CellTox Green Cytotoxicity Assay to monitor cytotoxicity in HepG2 cells - 32 hour (AID 1224883); note: nearly all actives have a fitted effect of over 50% in size; note: potency is the fitted concentration of half-maximal effect
Procedure, shortened: as §3

[5] = A CellTox Green Cytotoxicity Assay to monitor cytotoxicity in HEK293 cells - 8 hour (AID 1224884); note: nearly all actives have a fitted effect of over 35% in size; note: potency is the fitted concentration of half-maximal effect
Procedure, shortened: as §2

[6] = qHTS RealTime-Glo MT Cell Viability Assay in HepG2 cells - 16 hour (AID 1224885); note: nearly all actives have a fitted effect of over 50% in size
Procedure, shortened: (§4)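 Tox21 10K library screened in qHTS format on HepG2 cells carrying RealTime-Glo reagents. Compounds were added after a 5 h preincubation, and the luminescent signal from continuous culture was measured repeatedly during 40 h treatment.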

[7] = qHTS RealTime-Glo MT Cell Viability Assay in HEK293 cells - 24 hour (AID 1224886); note: top concentration of the series differs between compounds; nearly all actives have a fitted effect of over 50% in size
Procedure, shortened: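 Luminescence generated by NanoLuc from substrate produced by living HEK293 cells served as the viability signal. Each value reflects the reading at its stated time point during continuous 40 h compound exposure at 37 C.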

[8] = qHTS RealTime-Glo MT Cell Viability Assay in HEK293 cells - 8 hour (AID 1224887); note: top concentration of the series differs between compounds; nearly all actives have a fitted effect of over 50% in size
Procedure, shortened: as §1

[9] = A CellTox Green Cytotoxicity Assay to monitor cytotoxicity in HEK293 cells - 16 hour (AID 1224888); note: nearly all actives have a fitted effect of over 35% in size; note: potency is the fitted concentration of half-maximal effect
Procedure, shortened: as §2

[10] = qHTS RealTime-Glo MT Cell Viability Assay in HepG2 cells - 0 hour (AID 1224889); note: nearly all actives have a fitted effect of over 50% in size
Procedure, shortened: as §4

[11] = A CellTox Green Cytotoxicity Assay to monitor cytotoxicity in HepG2 cells - 8 hour (AID 1224890); note: nearly all actives have a fitted effect of over 45% in size
Procedure, shortened: as §3

[12] = qHTS assay to identify small molecule antagonists of the estrogen receptor alpha (ER-alpha) signaling pathway using the BG1 cell line in the presence of 0.1 nM 17-beta-estradiol - cell viability counter screen (AID 1259241); note: nearly all actives have a fitted effect of over 40% in size
Procedure, shortened: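 VM7Luc4E2 cells (endogenous full-length ER-alpha, 4xERE-luciferase), cultured 5 days in charcoal-stripped serum, exposed to compounds with 0.1 nM 17beta-estradiol (final) for 22 hr at 37C. Viability read in same wells as live-cell protease fluorescence after 30 min.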

[13] = qHTS assay to identify small molecule antagonists of the androgen receptor (AR) signaling pathway using the MDA cell line in the presence of 0.5 nM R1881 - cell viability counter screen (AID 1259242); note: nearly all actives have a fitted effect of over 45% in size
Procedure, shortened: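 Live-cell protease fluorescence, CellTiter-Fluor, 30 min at 37C. Cells: MDA-kb2, 3,000/well, preincubated 5 hr. Compounds plus 0.5 nM R1881 final, 16 hr, 37C, 0% CO2.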

[14] = target: Estrogen receptor (Homo sapiens) (UniProt P03372); assay: qHTS assay to identify small molecule antagonists of the estrogen receptor alpha (ER-alpha) signaling pathway using the BG1 cell line in the presence of 0.1 nM 17-beta-estradiol (AID 1259244); note: nearly all actives have a fitted effect of over 50% in size
Procedure, shortened: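 Luminescence after ONE-Glo (30 min, room temperature) measured ERE-luciferase activity in VM7Luc4E2 cells treated 22 h with compound and 0.1 nM final 17beta-estradiol as stimulator.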

[15] = qHTS assay to identify small molecule HDAC inhibitors - cell viability counter screen (AID 1259365)
Procedure, shortened: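 Wild-type HCT-116 cells, 1,500/well, cultured overnight, then compound-treated 2 h at 37 C. Viability measured as ATP luminescence with CellTiter-Glo after 30 min at room temperature.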

[16] = qHTS assay to identify small molecule agonists of the sonic hedgehog signaling (Shh) pathway - cell viability counter screen (AID 1259366); note: nearly all actives have a fitted effect of over 50% in size
Procedure, shortened: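 NIH/3T3-derived Gli1-Luc reporter cells, 2,000 per well, received compound after 4 h and were treated about 23 h at 37C. Viability measured in the same wells by CellTiter-Fluor fluorescence after 1 h.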

[17] = qHTS assay to identify small molecule antagonists of the sonic hedgehog signaling (Shh) pathway - cell viability counter screen (AID 1259367); note: nearly all actives have a fitted effect of over 55% in size
Procedure, shortened: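 CellTiter-Fluor signal in conditioned medium-stimulated 3T3 Gli1-Luc cells, 23 hr compound exposure, 37C.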

[18] = target: Androgen receptor (Homo sapiens) (UniProt P10275); assay: qHTS assay to identify small molecule antagonists of the androgen receptor (AR) signaling pathway using the MDA cell line in the presence of 0.5 nM R1881 (AID 1259243); note: nearly all actives have a fitted effect of over 50% in size
Procedure, shortened: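 MDA-kb2, MMTV-luc (AR/GR elements); 3,000 cells/well; cpd + 0.5 nM R1881 final; 16 hr 37C, 0% CO2; ONE-Glo 30 min RT; luminescence.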

[19] = qHTS assay to identify small molecule HDAC inhibitors (AID 1259364);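 note: wild-type HCT-116 cells with endogenous class I/II HDAC activity; top concentration of the series differs between compounds; nearly all actives have a fitted effect of over 45% in size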
Procedure, shortened: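 HCT-116 (wild type), 1,500 cells/well, overnight; compound 2 hr 37C 5% CO2; HDAC-Glo I/II reagent 30 min RT; luminescence readout.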

[20] = qHTS assay to identify small molecule phospholipidosis (PLD) inducers (AID 1259344; active = well fitted curve in the direction sought with a large enough effect; an effect the other way counts as inactive or inconclusive)
Procedure, shortened: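 Accumulated phospholipid, stained red by LipidTOX during 24 h compound treatment of HepG2 cells at 37 C, is quantified from images as pit number and intensity, normalised per cell using Hoechst-stained nuclei.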
% is set by controls: 0 for no effect and ±100 for the full control effect.

Chain of Estrogen receptor (Homo sapiens) (P03372 whole entry, looked up): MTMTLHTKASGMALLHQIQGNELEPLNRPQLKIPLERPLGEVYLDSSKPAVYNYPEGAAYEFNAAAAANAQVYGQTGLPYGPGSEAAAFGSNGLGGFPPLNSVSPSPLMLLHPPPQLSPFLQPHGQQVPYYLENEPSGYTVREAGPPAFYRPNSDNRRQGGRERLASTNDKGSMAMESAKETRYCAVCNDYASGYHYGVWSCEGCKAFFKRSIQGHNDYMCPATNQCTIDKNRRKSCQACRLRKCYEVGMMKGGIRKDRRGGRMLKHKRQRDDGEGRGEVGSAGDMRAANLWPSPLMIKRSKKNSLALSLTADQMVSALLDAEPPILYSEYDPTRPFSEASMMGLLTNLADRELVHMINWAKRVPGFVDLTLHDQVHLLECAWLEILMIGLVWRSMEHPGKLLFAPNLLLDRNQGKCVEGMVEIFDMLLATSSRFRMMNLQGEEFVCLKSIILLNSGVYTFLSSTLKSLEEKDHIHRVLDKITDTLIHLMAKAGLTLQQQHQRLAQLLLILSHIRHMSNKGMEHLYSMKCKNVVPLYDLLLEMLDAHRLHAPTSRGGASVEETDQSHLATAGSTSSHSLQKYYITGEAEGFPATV
Chain of Androgen receptor (Homo sapiens) (P10275 whole entry, looked up): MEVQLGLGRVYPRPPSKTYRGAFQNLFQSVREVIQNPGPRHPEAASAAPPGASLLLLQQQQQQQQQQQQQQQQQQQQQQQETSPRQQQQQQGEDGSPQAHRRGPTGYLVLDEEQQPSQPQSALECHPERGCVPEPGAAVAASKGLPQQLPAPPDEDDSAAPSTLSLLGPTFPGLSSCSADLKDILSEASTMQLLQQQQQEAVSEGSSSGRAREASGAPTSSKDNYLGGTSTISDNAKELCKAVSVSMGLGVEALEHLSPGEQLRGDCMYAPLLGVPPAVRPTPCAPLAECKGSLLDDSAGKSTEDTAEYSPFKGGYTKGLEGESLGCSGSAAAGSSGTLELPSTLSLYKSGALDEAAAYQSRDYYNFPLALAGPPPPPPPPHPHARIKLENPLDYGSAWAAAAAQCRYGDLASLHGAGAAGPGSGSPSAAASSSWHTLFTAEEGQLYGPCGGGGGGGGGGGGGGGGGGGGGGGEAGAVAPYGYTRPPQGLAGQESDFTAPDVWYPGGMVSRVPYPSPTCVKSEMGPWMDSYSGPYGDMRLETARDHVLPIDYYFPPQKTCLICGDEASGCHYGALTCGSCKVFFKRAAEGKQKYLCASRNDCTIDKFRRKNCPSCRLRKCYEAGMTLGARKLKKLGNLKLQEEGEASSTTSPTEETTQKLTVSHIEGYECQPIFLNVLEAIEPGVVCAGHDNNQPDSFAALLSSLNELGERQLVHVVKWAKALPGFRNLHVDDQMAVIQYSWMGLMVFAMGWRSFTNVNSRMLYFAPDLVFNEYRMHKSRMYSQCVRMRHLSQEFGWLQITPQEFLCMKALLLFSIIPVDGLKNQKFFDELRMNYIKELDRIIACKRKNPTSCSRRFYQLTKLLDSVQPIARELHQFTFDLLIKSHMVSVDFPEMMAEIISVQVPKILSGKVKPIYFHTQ

OCC(CBr)(CBr)CBr
inactive: outcome [1] | Potency [2] | Potency [3] | Potency [4] | Potency [5] | outcome [6] | Potency [7] | Potency [8] | Potency [9] | Potency [10] | Potency [11] | Potency [12] | outcome [13] | Potency [14] | outcome [15] | Potency [16] | Potency [17]

CC(Oc1c(Cl)cccc1Cl)C1=NCCN1 (configuration not stated)
inactive: outcome [1] | Potency [2] | Potency [3] | Potency [4] | Potency [5] | outcome [6] | Potency [7] | Potency [8] | Potency [9] | Potency [11] | Potency [12] | outcome [13] | Potency [18] | Potency [19] | outcome [15] | Potency [16] | Potency [17]

FC(F)(F)c1ccccc1
inactive: outcome [1] | Potency [2] | Potency [3] | Potency [4] | Potency [5] | outcome [6] | Potency [7] | Potency [8] | Potency [9] | Potency [10] | Potency [11] | Potency [12] | outcome [13] | Potency [14] | outcome [15] | Potency [16] | Potency [17]

C1CSCCS1
inactive: outcome [1] | Potency [2] | Potency [3] | Potency [4] | Potency [5] | outcome [6] | Potency [7] | Potency [8] | Potency [9] | Potency [10] | Potency [11] | Potency [12] | outcome [13] | Potency [19] | outcome [15] | Potency [16] | Potency [17]

NC(=O)NS(=O)(=O)c1ccc(Cl)cc1
inactive: outcome [1] | Potency [2] | Potency [3] | Potency [4] | Potency [5] | outcome [6] | Potency [7] | Potency [8] | Potency [9] | Potency [11] | Potency [12] | outcome [13] | Potency [18] | Potency [14] | Potency [19] | outcome [15] | Potency [16] | Potency [17]

O=CCCc1ccccc1
inactive: outcome [1] | Potency [2] | Potency [3] | Potency [4] | Potency [5] | outcome [6] | Potency [7] | Potency [8] | Potency [9] | Potency [10] | Potency [11] | Potency [12] | outcome [13] | Potency [19] | outcome [15] | Potency [16] | Potency [17]

CC(=O)OC1C2(C)CCC(C2)C1(C)C (configuration not stated)
inactive: outcome [1] | Potency [2] | Potency [3] | Potency [4] | Potency [5] | outcome [6] | Potency [7] | Potency [8] | Potency [9] | Potency [10] | Potency [12] | outcome [13] | Potency [14] | Potency [19] | outcome [15] | Potency [16] | Potency [17]

CCCCCCCCCCCCOCCOS(=O)(=O)O
inactive: outcome [1] | Potency [3] | outcome [6] | Potency [7] | Potency [8] | Potency [10] | Potency [12] | outcome [13] | Potency [14] | Potency [19] | outcome [15] | Potency [16] | Potency [17]
active: Potency [2] 24.5 µM | Potency [4] 54.9 µM | Potency [5] 19.5 µM | Potency [9] 21.9 µM

NS(=O)(=O)c1cc(-c2nn[nH]n2)c(NCc2cccs2)cc1Cl
inactive: outcome [1] | Potency [2] | Potency [3] | Potency [4] | Potency [5] | outcome [6] | Potency [7] | Potency [8] | Potency [9] | Potency [10] | Potency [12] | outcome [13] | Potency [14] | outcome [20] | Potency [19] | outcome [15] | Potency [16] | Potency [17]

CC/C=C\CCOC(=O)C(C)C
inactive: outcome [1] | Potency [2] | Potency [3] | Potency [4] | Potency [5] | outcome [6] | Potency [7] | Potency [8] | Potency [9] | Potency [10] | Potency [11] | Potency [12] | outcome [13] | Potency [14] | outcome [15] | Potency [16] | Potency [17]

O=[N+]([O-])c1nccn1CO[C@@H](CO)[C@H](O)CO
inactive: outcome [1] | Potency [2] | Potency [3] | Potency [4] | Potency [5] | outcome [6] | Potency [7] | Potency [8] | Potency [9] | Potency [10] | Potency [11] | Potency [12] | outcome [13] | outcome [20] | Potency [19] | outcome [15] | Potency [16] | Potency [17]

C1CCOC1
inactive: outcome [1] | Potency [2] | Potency [3] | Potency [4] | Potency [5] | outcome [6] | Potency [7] | Potency [8] | Potency [9] | Potency [10] | Potency [12] | outcome [13] | Potency [19] | outcome [15] | Potency [16] | Potency [17]

Cc1ccc([N+](=O)[O-])cc1Cl
inactive: outcome [1] | Potency [2] | Potency [3] | Potency [4] | Potency [5] | outcome [6] | Potency [7] | Potency [8] | Potency [9] | Potency [10] | Potency [11] | Potency [12] | outcome [13] | Potency [19] | outcome [15] | Potency [16] | Potency [17]

CC(C)NC[C@@H](O)COc1cccc2ccccc12
inactive: outcome [1] | Potency [2] | Potency [3] | Potency [4] | Potency [5] | outcome [6] | Potency [7] | Potency [8] | Potency [9] | Potency [10] | Potency [12] | outcome [13] | outcome [20] | Potency [19] | outcome [15] | Potency [16] | Potency [17]

COC(=O)c1ccc2cc(C(=O)OC)ccc2c1
inactive: activity change, negative = cytotoxicity [1] 3.21% [at 15.8 µM] | cytotoxicity increase [2] 1.19% [at 15.8 µM] | cytotoxicity [3] -8.67% [at 15.8 µM] | cytotoxicity increase [4] -17.5% [at 15.8 µM] | cytotoxicity increase [5] -0.0057% [at 15.8 µM] | activity change, negative = cytotoxic [6] 3.7% [at 15.8 µM] | activity change, negative = cytotoxicity [7] -1.22% [at 15.8 µM] | activity change, negative = cytotoxicity [8] 0.421% [at 15.8 µM] | activity change [9] 2.83% [at 15.8 µM, stronger effect = higher value] | activity change, negative = cytotoxicity [10] 9.21% [at 15.8 µM] | cytotoxicity increase [11] -0.23% [at 15.8 µM] | activity change, negative = cytotoxicity [12] -8.86% [at 19 µM] | viability change, negative = cytotoxic [13] 1.72% [at 19 µM] | activity change, negative = inhibition [14] -28.1% [at 19 µM] | activity change, negative = cytotoxicity [15] -11% [at 19 µM] | viability change, negative = cytotoxic [16] 0.624% [at 19 µM] | viability change, negative = cytotoxic [17] -4.66% [at 19 µM]
